Laboratory results published in PubChem BioAssay AID1159580 (chemical genetic matrix, 2015).
Among all 5,500 compounds or so, about 2,000 (36%) were called active. Another 18% or so got no clear call; they are omitted. Rule as the data show it: active = normalized growth mostly below about 0.91 (no sharp cut-off); inconclusive = no clear call, values can overlap the other calls; inactive = mostly above about 0.92. The list shows a part of the results.

Assay: chemical genetic growth profiling, strain panel (AID 1159580);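 also: tested at 20 µM; growth read once vehicle control cultures reached saturation at 30 °C; 1 = growth at the plate median or of vehicle wells; lower values mean less growth of the strain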
Conditions: growth OD

Measured: normalized growth

C[C@]12CCC(=O)C=C1CCC1C2[C@@H](O)C[C@@]2(C)C1CC[C@]2(O)C(=O)CO (stereo partly drawn)
inactive: S. cerevisiae deletion strains, locus YJR075W, strain HOC1, active compounds read low 1.01 | S. cerevisiae deletion strains, locus YKL009W, strain mrt4, active compounds read low 0.992 | S. cerevisiae deletion strains, locus YKL068W, active compounds read low 1.01 | S. cerevisiae deletion strains, locus YKL085W, strain MDH1 (second series), active compounds read low 0.998 | S. cerevisiae deletion strains, locus YKL085W, strain MDH1, active compounds read low 0.998 | S. cerevisiae deletion strains, locus YKL160W, strain elf1, active compounds read low 0.955 | S. cerevisiae deletion strains, locus YKR001C, strain vps1, active compounds read low 0.971 | S. cerevisiae deletion strains, locus YKR026C, strain gcn3, active compounds read low 0.993 | S. cerevisiae deletion strains, locus YKR091W, strain srl3, active compounds read low 0.999 | S. cerevisiae deletion strains, locus YLL001W, strain dnm1, active compounds read low 0.994 | S. cerevisiae deletion strains, locus YLL026W, active compounds read low 0.982 | S. cerevisiae deletion strains, locus YLL041C, strain sdh2, active compounds read low 0.99 | S. cerevisiae deletion strains, locus YLR027C, strain aat2, active compounds read low 1 | S. cerevisiae deletion strains, locus YLR039C, strain RIC1, active compounds read low 1.05 | S. cerevisiae deletion strains, locus YLR058C, strain SHM2, active compounds read low 1.02 | S. cerevisiae deletion strains, locus YLR102C, strain apc9, active compounds read low 0.993 | S. cerevisiae deletion strains, locus YLR113W, strain HOG1, active compounds read low 0.99 | S. cerevisiae deletion strains, locus YLR221C, strain rsa3, active compounds read low 0.985 | S. cerevisiae deletion strains, locus YLR258W, strain gsy2, active compounds read low 0.971 | S. cerevisiae deletion strains, locus YLR262C, strain YPT6 (second series), active compounds read low 1 | S. cerevisiae deletion strains, locus YLR262C, strain YPT6, active compounds read low 1.08 | S. cerevisiae deletion strains, locus YLR268W, strain sec22, active compounds read low 0.977 | S. cerevisiae deletion strains, locus YLR320W, strain mms22, active compounds read low 0.986 | S. cerevisiae deletion strains, locus YLR330W, strain CHS5, active compounds read low 1.01 | S. cerevisiae deletion strains, locus YLR342W, strain FKS1 (second series), active compounds read low 1.01 | S. cerevisiae deletion strains, locus YLR342W, strain FKS1, active compounds read low 0.999 | S. cerevisiae deletion strains, locus YLR357W, strain rsc2, active compounds read low 0.957 | S. cerevisiae deletion strains, locus YLR370C, strain arc18, active compounds read low 1 | S. cerevisiae deletion strains, locus YLR371W, strain rom2, active compounds read low 0.971 | S. cerevisiae deletion strains, locus YLR384C, strain iki3, active compounds read low 0.998 | S. cerevisiae deletion strains, locus YLR418C, strain cdc73, active compounds read low 1.01 | S. cerevisiae deletion strains, locus YML016C, strain PPZ1, active compounds read low 1.02 | S. cerevisiae deletion strains, locus YML032C, strain rad52, active compounds read low 1.01 | S. cerevisiae deletion strains, locus YML120C, strain ndi1, active compounds read low 1.01 | S. cerevisiae deletion strains, locus YML124C, strain tub3, active compounds read low 0.994 | S. cerevisiae deletion strains, locus YMR058W, strain fet3, active compounds read low 1.01 | S. cerevisiae deletion strains, locus YMR078C, strain ctf18, active compounds read low 0.998 | S. cerevisiae deletion strains, locus YMR125W, strain sto1, active compounds read low 0.96 | S. cerevisiae deletion strains, locus YMR129W, active compounds read low 0.993 | S. cerevisiae deletion strains, locus YMR205C, strain PFK2, active compounds read low 0.967 | S. cerevisiae deletion strains, locus YMR223W, strain ubp8, active compounds read low 0.993 | S. cerevisiae deletion strains, locus YMR231W, strain pep5, active compounds read low 1 | S. cerevisiae deletion strains, locus YMR263W, strain SAP30, active compounds read low 1.02 | S. cerevisiae deletion strains, locus YMR307W, strain GAS1, active compounds read low 1.04 | S. cerevisiae deletion strains, locus YNL067W, strain RPL9B, active compounds read low 1.02 | S. cerevisiae deletion strains, locus YNL071W, strain lat1, active compounds read low 1.01 | S. cerevisiae deletion strains, locus YNL153C, strain GIM3, active compounds read low 1.03 | S. cerevisiae deletion strains, locus YNL183C, strain NPR1, active compounds read low 0.939 | S. cerevisiae deletion strains, locus YNL209W, strain ssb2, active compounds read low 0.99 | S. cerevisiae deletion strains, locus YNL233W, strain BNI4, active compounds read low 1.02 | S. cerevisiae deletion strains, locus YNL248C, strain rpa49, active compounds read low 0.989 | S. cerevisiae deletion strains, locus YNL250W, strain rad50, active compounds read low 1.01 | S. cerevisiae deletion strains, locus YNL271C, strain bni1, active compounds read low 0.995 | S. cerevisiae deletion strains, locus YNL298W, strain CLA4, active compounds read low 1.01 | S. cerevisiae deletion strains, locus YNL307C, strain MCK1, active compounds read low 0.995 | S. cerevisiae deletion strains, locus YNL322C, strain KRE1 (second series), active compounds read low 0.969 | S. cerevisiae deletion strains, locus YNL322C, strain KRE1, active compounds read low 1.01 | S. cerevisiae deletion strains, locus YNR049C, strain mso1, active compounds read low 0.999 | S. cerevisiae deletion strains, locus YNR052C, strain pop2, active compounds read low 0.999 | S. cerevisiae deletion strains, locus YOL012C, strain htz1 0.617 | S. cerevisiae deletion strains, locus YOL147C, strain pex11, active compounds read low 1.02 | S. cerevisiae deletion strains, locus YOR001W, strain rrp6, active compounds read low 1.01 | S. cerevisiae deletion strains, locus YOR061W, strain CKA2, active compounds read low 1.02 | S. cerevisiae deletion strains, locus YOR069W, strain VPS5, active compounds read low 1.01 | S. cerevisiae deletion strains, locus YOR070C, strain gyp1, active compounds read low 0.966 | S. cerevisiae deletion strains, locus YOR080W, strain dia2, active compounds read low 1.01 | S. cerevisiae deletion strains, locus YOR083W, strain WHI5, active compounds read low 0.945 | S. cerevisiae deletion strains, locus YOR106W, strain vam3, active compounds read low 0.971 | S. cerevisiae deletion strains, locus YOR136W, strain idh2, active compounds read low 0.985 | S. cerevisiae deletion strains, locus YOR144C, strain elg1, active compounds read low 0.995 | S. cerevisiae deletion strains, locus YOR184W, strain ser1, active compounds read low 0.993 | S. cerevisiae deletion strains, locus YOR231W, strain MKK1, active compounds read low 0.99 | S. cerevisiae deletion strains, locus YOR265W, strain rbl2, active compounds read low 0.985 | S. cerevisiae deletion strains, locus YOR270C, strain vph1, active compounds read low 0.996 | S. cerevisiae deletion strains, locus YOR290C, strain snf2, active compounds read low 0.983 | S. cerevisiae deletion strains, locus YOR316C, strain cot1, active compounds read low 0.994 | S. cerevisiae deletion strains, locus YPL051W, strain arl3, active compounds read low 0.927 | S. cerevisiae deletion strains, locus YPL055C, strain LGE1, active compounds read low 1.02 | S. cerevisiae deletion strains, locus YPL078C, strain atp4, active compounds read low 0.97 | S. cerevisiae deletion strains, locus YPL106C, strain sse1, active compounds read low 0.926 | S. cerevisiae deletion strains, locus YPL240C, strain hsp82, active compounds read low 0.992 | S. cerevisiae deletion strains, locus YPL256C, strain CLN2, active compounds read low 0.949 | S. cerevisiae deletion strains, locus YPR119W, strain clb2, active compounds read low 0.99 | S. cerevisiae deletion strains, locus YPR141C, strain kar3, active compounds read low 0.999 | S. cerevisiae deletion strains, locus YPR163C, strain tif3, active compounds read low 0.986 | S. cerevisiae deletion strains, locus YPR167C, strain met16, active compounds read low 0.991 | S. cerevisiae deletion strains, strain wtn01, active compounds read low 0.972 | S. cerevisiae strains, strain wild type, active compounds read low 1.02
